TRHR agonist = TRH receptor (human) agonism; TRHR cells, calcium flux fluo-8, FDSS agonist mode; activation, % at 2 µM; P34981; 0.18% of 360,000 active; also: 0% is about no effect
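Agonist-mode FDSS calcium read (Ex 480/Em 530, 1 s cycles) in 1536-well TRHR cells with fluo-8 dye, after 10-cycle baseline and 23 nL compound addition; TRH at EC20 (10 nM final) added afterwards for the enhancer phase.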
D1 antag = blocks dopamine activation of the human D1 receptor. P21728. HEK293 TREx D1 cells, calcium flux, dopamine EC80; stronger effect = lower value. activity change, negative = inhibition, % at 10 µM. 3.2% of 360,000 active. AID 504652; in the data active = activity change below about -30%; also: % is scaled to controls: 0 for no effect and ±100 for the full control effect
Target sequence (P21728 whole entry, looked up): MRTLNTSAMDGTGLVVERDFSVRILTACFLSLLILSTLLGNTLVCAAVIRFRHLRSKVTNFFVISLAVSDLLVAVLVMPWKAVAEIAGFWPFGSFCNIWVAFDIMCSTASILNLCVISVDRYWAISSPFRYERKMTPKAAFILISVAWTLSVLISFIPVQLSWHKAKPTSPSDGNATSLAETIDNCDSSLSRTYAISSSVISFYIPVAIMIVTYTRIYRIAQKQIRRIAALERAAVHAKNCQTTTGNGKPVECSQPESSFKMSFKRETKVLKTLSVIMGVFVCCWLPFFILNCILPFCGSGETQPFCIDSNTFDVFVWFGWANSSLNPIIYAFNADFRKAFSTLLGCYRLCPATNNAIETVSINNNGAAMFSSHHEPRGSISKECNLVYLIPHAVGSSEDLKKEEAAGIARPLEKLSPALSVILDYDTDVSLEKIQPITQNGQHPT
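Calcium flux readout: force-coupled, inducible Hek293 Trex D1 line, cells induced overnight at 30 C with tetracycline, dye-loaded 30–90 min at RT. Antagonism scored against EC80 dopamine challenge given 180 s after compound.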
D1 agonist = human D1 receptor agonism | HEK293 T-REx D1 cells, calcium flux, agonist mode | activation, % at 2 µM | P21728 | 1% of 360,000 active; also: 0% is about no effect
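Inducible HEK293 T-REx D1 cells, force-coupled to calcium signalling, were plated at 4000 cells/well with tetracycline and held overnight at 30 C. After no-wash calcium dye loading, compound-evoked calcium rise over 180 s flagged agonists.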
TRHR PAM = TRH receptor (human) allosteric enhancement. P34981. TRHR cells, fluo-8 calcium fluorescence, EC20 TRH enhancement. enhancement, % at 2 µM. 0.66% of 360,000 active; in the data active = enhancement above about 30%; also: 0% is about no effect
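TRHR-expressing cells loaded with fluo-8 calcium dye were read kinetically (ex 480/em 530) during compound addition, then stimulated with an EC20 of TRH (10 nM final). Enhancement of the Gq-mediated intracellular calcium response was scored.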
D1 potentiator = human D1 dopamine receptor positive modulation; 0.036% of 360,000 active; potentiation, % at 10 µM; HEK293 TREx D1 cells, calcium flux, dopamine EC20 potentiation; AID 504651; in the data active = potentiation above about 30%; also: 0% is about no effect
Active calls of the source: *; ! = a repeat was not active. Rows were chosen to be rich in hits. Some 4.7% of all compounds tested hit in one or more screens of this group. Rule as the data show it, unless noted: active = activation above about 30%; inactive = the rest.

CN(Cc1ccc(F)cc1)S(=O)(=O)c1nnc(NC(=O)c2ccccc2Br)s1 was read as TRHR agonist 0, D1 antag -45*!, D1 agonist 11, TRHR PAM -1 and D1 potentiator -7.
For CS(=O)(=O)c1ccc(Cl)c(NC(=O)COC(=O)CNC(=O)c2ccccc2)c1 the results were TRHR agonist 0, D1 antag 4, D1 agonist 4, TRHR PAM -5 and D1 potentiator -2.
Screening O=C1c2ccccc2S(=O)(=O)N1CC1CC(c2ccc(Cl)cc2)=NO1 (configuration not stated) returned TRHR agonist 0, D1 antag -34*, D1 agonist 7, TRHR PAM -1 and D1 potentiator -3.
Cc1nn2c(NCCCN(C)C)c3c(nc2c1-c1ccccc1)CCCC3 was read as TRHR agonist 1, D1 antag -38*, D1 agonist 20, TRHR PAM 3 and D1 potentiator -4.
COc1ccccc1CNC(=O)C1CCCN(S(C)(=O)=O)C1 (configuration not stated) was read as TRHR agonist 0, D1 antag 3, D1 agonist 1, TRHR PAM -5 and D1 potentiator -1.
`Cc1ccc(NC(=O)COC(=O)Cn2c(C)csc2=O)cc1C` gave TRHR agonist -1, D1 antag -35*, D1 agonist 3, TRHR PAM 0 and D1 potentiator -2.
Cn1nnnc1Sc1ncnc2scc(-c3cc4ccccc4o3)c12 was read as TRHR agonist 1, D1 antag -44*!, D1 agonist 3, TRHR PAM -3 and D1 potentiator -6.
Screening COC(=O)[C@@]1(Cc2ccc(OC)cc2)[C@@H]2C(=CC(=O)[C@H]2CC(=O)C(=O)N(C)C)CN1C(=O)c1ccccc1 returned TRHR agonist -1, D1 antag -10, D1 agonist 4, TRHR PAM -3 and D1 potentiator -4.
For Cn1c(-c2ccccc2)cnc1NCc1ccccc1O the results were TRHR agonist 0, D1 antag 2, D1 agonist -1, TRHR PAM 0 and D1 potentiator -1.
Screening O=C(Cn1c(=O)n(-c2ccccc2Cl)c(=O)c2sc3ccccc3c21)NC1CCCCC1 returned TRHR agonist -1, D1 antag 0, D1 agonist 39*, TRHR PAM -1 and D1 potentiator 0.
For COC(=O)CCN(c1ccccc1)S(=O)(=O)c1cc(-c2cc(C)no2)ccc1OC the results were TRHR agonist 0, D1 antag 24, D1 agonist 9, TRHR PAM 4 and D1 potentiator -5.
For CCOc1ccccc1OCCCOc1ccc(C)cc1Br the results were TRHR agonist 0, D1 antag 5, D1 agonist 3, TRHR PAM 2 and D1 potentiator 3.
For O=C(Nc1ccc(Br)cc1)Nc1ccccc1Cl the results were TRHR agonist 1, D1 antag -41*, D1 agonist 11, TRHR PAM -6 and D1 potentiator -3.
`Cn1c(C(=O)N2CCCC(C(=O)NCc3cccs3)C2)cc2sccc21` (configuration not stated) gave TRHR agonist -1, D1 antag 4, D1 agonist 3, TRHR PAM -11 and D1 potentiator 2.
O=C(c1ccc2c(c1)OCO2)N(c1ccccc1)C1C=CS(=O)(=O)C1 (configuration not stated) was read as TRHR agonist 0, D1 antag -40*, D1 agonist 3, TRHR PAM -4 and D1 potentiator 2.
For O=C(O)c1ccccc1N/C=C\[N+](=O)[O-] the results were TRHR agonist 0, D1 antag -6, D1 agonist 3, TRHR PAM 2 and D1 potentiator -7.
For N#Cc1ccc(OCC(=O)Nc2nc(-c3cccnc3)cs2)cc1 the results were TRHR agonist 0, D1 antag 9, D1 agonist 1, TRHR PAM 8 and D1 potentiator -7.
Screening CCOc1ccc2c(c1)nc(C)n2C returned TRHR agonist 0, D1 antag -47*, D1 agonist 1, TRHR PAM 2 and D1 potentiator -8.
